Here are results for 58 compounds from PubChem BioAssay AID1209 (Sanford-Burnham Center for Chemical Genomics, 2008).

Among all 190,000 compounds or so, about 810 (0.43%) were called active. No stated cut-off is given here; in the data, active means inhibition above about 50%; inactive means the rest. The list comes from a sample in which actives are over-represented; it also holds similar structures and randomly drawn compounds.

Chain of Mannose-6-phosphate isomerase (Homo sapiens) (P34949 whole entry, looked up): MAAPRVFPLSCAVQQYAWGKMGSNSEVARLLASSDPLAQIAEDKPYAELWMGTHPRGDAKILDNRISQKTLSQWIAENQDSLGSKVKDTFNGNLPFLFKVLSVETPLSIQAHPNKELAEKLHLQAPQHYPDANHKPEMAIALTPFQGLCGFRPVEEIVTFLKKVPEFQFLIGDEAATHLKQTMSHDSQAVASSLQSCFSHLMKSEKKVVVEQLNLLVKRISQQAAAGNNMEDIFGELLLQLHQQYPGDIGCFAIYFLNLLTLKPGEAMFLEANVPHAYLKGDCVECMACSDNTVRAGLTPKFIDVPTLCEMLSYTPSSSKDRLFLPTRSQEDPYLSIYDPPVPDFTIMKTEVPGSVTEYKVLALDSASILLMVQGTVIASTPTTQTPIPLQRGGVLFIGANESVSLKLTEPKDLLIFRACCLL

The assay addresses Mannose-6-phosphate isomerase (Homo sapiens) (UniProt P34949). Description: MPI enzyme activity inhibition – biochemical, fluorescence intensity, coupled assay, primary screen (AID 1209).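 Further: plate controls were DMSO vehicle for no effect and wells lacking substrate for full effect.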 The conditions noted are these: purified PMI enzyme, at 20 µM, active compounds read high.
On to `Cc1ccc(/C=N/n2c(C)nnc2C)cc1`, for which the inhibition was 3.6% (inactive).
Take `CC(=O)Oc1cccc(N2C(=O)c3ccc(C(=O)O)cc3C2=O)c1`: the inhibition is -31.5% (inactive).
Consider `CC(NC(=O)c1sc2ccccc2c1Cl)C1CCCO1` (stereo not drawn), for which the inhibition is 6.7% (inactive).
`COc1ccc(-c2ccc(C(=S)N3CCN(C(C)=O)CC3)o2)cc1`: the inhibition was 62% (active).
For the compound `CCOC(=O)c1c(N)sn(-c2ccccc2)c1=S`, the inhibition is 14.9% (inactive).
Then `CCCC[n+]1c(C)sc2ccc(C)cc21`, with 61.6% (active); and `O=C(NCc1ccccc1)c1sc(=S)n2c1[nH]c(=O)c1ccccc12`, with 4.9% (inactive); and `O=C(NCCc1ccccc1)C1CCN(S(=O)(=O)N2CCC3(CC2)OCCO3)CC1`, with 17.1% (inactive).
Take `Cc1nc(N2CCCCC2)c(C#N)c(C)c1[N+](=O)[O-]`: the inhibition is 1.3% (inactive).
In the case of `COc1cc(-c2nnc(-c3cc(OC)c(OC)c(OC)c3)o2)cc(OC)c1OC`, the inhibition is 7.6% (inactive).
`O=C(NCCN1CCCC1)c1ccc(Cn2c(=S)[nH]c3ccc(Br)cc3c2=O)cc1`: the inhibition was -24.9% (inactive).
For the compound `C=CCn1c(SCc2ccccc2)nnc1-c1cccnc1`, the inhibition is 1.3% (inactive).
For the compound `Cc1cc(O)cc(O[C@H]2OC(CO)[C@H](O)[C@@H](O)[C@H]2O)c1` (stereo partly drawn), the inhibition was 1.9% (inactive).
On to `O=c1ccc2cc3c([nH]c4ccc(Br)cc43)oc-2c1O`, for which the inhibition is 70.2% (active).
Consider `C=CCn1c(SCC(=O)c2cccs2)nnc1-c1cccc(OC)c1`, for which the inhibition is 11.5% (inactive).
With `O=[N+]([O-])c1cccc(-c2cn(-c3ccccc3)c(=S)[nH]2)c1`, the inhibition was -9.5% (inactive).
For `CCCCC(=O)Nc1sc(C(=O)N(CC)CC)c(C)c1C(=O)OC`, the inhibition is 58.3% (active).
Consider `CC(OC(=O)c1cccnc1Cl)C(=O)Nc1ccc2c(c1)OCCO2` (stereo not drawn), for which the inhibition was -6.6% (inactive).
Turning to `c1ccc(C2=Nn3c(nnc3-c3n[nH]c4c3CCC4)SC2)cc1`, the inhibition is 8% (inactive).
As for `CCOc1ccc(NC(=S)Nc2cc(-c3ccccc3)[nH]n2)cc1`, the inhibition was 35.1% (inactive).
For the compound `CCOC(=O)C1=C(C)NC(=O)CC1c1cc2c(cc1[N+](=O)[O-])OCO2` (stereo not drawn), the inhibition was 53.2% (active).
Then `Cc1cccc(NC(=S)NNC(=O)c2csc(C)c2)c1`, with -3.7% (inactive); and `CC1(C)C(=O)C2(CCCCC2)C(=O)OC1c1cccn1-c1ccc([N+](=O)[O-])cc1` (stereo not drawn), with 2.5% (inactive).
Then `CCOc1ccccc1N1CCN(c2nc(N)c(C#N)c(CC#N)c2C#N)CC1`, with 12.6% (inactive); and `OCc1c(Cl)nc2ccccn12`, with -8.7% (inactive).
Turning to `CCOC(=O)c1cc(-c2ccccc2)sc1NC(=O)c1ccc(OC)c(OC)c1`, the inhibition is 42.1% (inactive).
With `O=C(CCc1ccccc1)OCC(=O)c1cccc([N+](=O)[O-])c1`, the inhibition is 3.7% (inactive).
For `COc1cc(/C=c2\sc3nc(=O)c(-c4ccccc4)nn3c2=O)ccc1OCCC(C)C`, the inhibition is -1.8% (inactive).
With `O=c1oc2c(CN3CCOCC3)c(O)ccc2c2ccccc12`, the inhibition was 7.2% (inactive).
With `NC1=NC2CS(=O)(=O)CC2S1` (stereo not drawn), the inhibition is 2.4% (inactive).
Then `CCOC(=O)c1ccc(N=c2scc(C)n2CC)cc1`, with -8.8% (inactive); and `COc1ccc(N=c2oc3cc(O)ccc3cc2C(=O)Nc2ccccn2)cc1OC`, with 14.8% (inactive); and `Cc1cccc(NCc2ccc(O)c3ncccc23)c1C`, with 60.4% (active).
For the compound `Cc1ccccc1-c1cc(C(=O)Nc2sc(C(=O)OC(C)C)c(C)c2C#N)c2ccccc2n1`, the inhibition is 61.2% (active).
Under `CCOC(=O)C1=C(C)NC(=O)CC1c1cc2c(cc1Br)OCO2` (stereo not drawn) stands 1.2% (inactive); under `CC1(O)C(=O)c2ccccc2N(c2ccccc2)C1=O` (stereo not drawn), -6.5% (inactive); under `CN1C(=O)/C(=C2\SC(=S)N(C(CCC(=O)O)C(=O)O)C2=O)c2ccccc21` (stereo not drawn), 22.8% (inactive).
Regarding `Cc1cccc(OC(=O)c2cncc(Br)c2)c1`, the inhibition is -2.9% (inactive).
Take `O=C(CN1C(=O)CCC1=O)c1ccc(-c2ccccc2)cc1`: the inhibition was 5.6% (inactive).
Regarding `CCOC(=O)c1c(Cc2ccccc2)c[nH]c1C`, the inhibition was -17.6% (inactive).
Consider `COC(=O)/C(C(C)=O)=C(\C=C\N(C)C)N(C)C`, for which the inhibition is 1% (inactive).
Turning to `S=C(Nc1ccc(Cl)cc1)Nc1cccc2cnccc12`, the inhibition is 26.4% (inactive).
Consider `CCNc1nc(NCC)nc(N/N=C/c2ccc(Br)cc2)n1`, for which the inhibition was -0.7% (inactive).
Then `CCSc1nnc(-c2ccccc2SC)o1`, with -75.6% (inactive); and `Cc1cc(Cl)ccc1N=C1N=C(N)c2ccccc21`, with 9.1% (inactive).
Under `Cc1ccc(C(=O)CSc2n[nH]c(C)n2)cc1` stands 48.5% (inactive); under `COc1ccc(-n2c(COc3ccc(C)cc3)nnc2SCc2ccc(C#N)cc2)cc1`, 10.6% (inactive); under `Cc1snc(SCC(=O)c2ccc(Cl)cc2)c1C#N`, 56.7% (active).
On to `COc1cc(C(=S)N2CCN(c3ccccc3Cl)CC2)cc(O)c1O`, for which the inhibition was 67.5% (active).
In the case of `COc1ccc(F)cc1C(=O)C1CCCN(C(=O)C2=C(C)OCCO2)C1` (stereo not drawn), the inhibition was 5.1% (inactive).
As to `Cc1[nH]c(=S)[nH]c(=O)c1CCCO`, the inhibition is 12.6% (inactive).
In the case of `C[N+]1(CC(O)COCC2COc3ccccc3O2)CCOCC1` (stereo not drawn), the inhibition is 66.2% (active).
Under `OCc1ccc(O)c2ncccc12` stands 27% (inactive); under `COc1ccc(C2(c3ccc(O)cc3O)CC(c3ccccc3Cl)NC(=S)N2)cc1` (stereo not drawn), 11.9% (inactive); under `CCOc1cc(C2CC(=O)N3CN(C4CCCCC4)CSC3=C2C#N)ccc1O` (stereo not drawn), 54.5% (active).
`CC1(C)Cc2c(sc(N)c2C#N)C(C)(C)N1`: the inhibition was 11.6% (inactive).
In the case of `COc1ccc(CNC(=O)c2cccc3c2C(=O)N(Cc2cccnc2)C3)cc1`, the inhibition was 4.4% (inactive).
As for `CC(C(=O)NCCS(=O)(=O)c1ccc(Cl)cc1)S(=O)(=O)c1ccc(Cl)cc1` (stereo not drawn), the inhibition was -15.8% (inactive).

Usually inhibition stands for the change of the read-out against control, counted positive when it falls.
